The text below walks through data of PubChem BioAssay (EPA / NIEHS).

Assay [1] addresses human Opioid Receptor Mu (Opiate Mu), OPRM1 (gene 4988) (UniProt P35372). Briefly: NVS_GPCR_hOpiate_mu: NovaScreen (NVS) G Protein-Coupled Receptor Assay for human Opioid Receptor Mu (Opiate Mu) (AID 2283290).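 Note: hits lower bound tracer signal versus DMSO meaning displacement of the ligand.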 Summed up: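 CHO-derived receptor protein, cell-free; radioligand displacement, filtration + scintillation counting, read at 2.5 h. DMSO = negative control/baseline. Primary: 25 uM single conc, duplicate; secondary: concentration series.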

In assay [2] the target is Sodium channel protein type 1 subunit alpha (Rattus norvegicus) (UniProt P04774). Briefly: NVS_IC_rNaCh_site2: NovaScreen (NVS) Ion Channel Assay for rat Sodium Channel, Site 2 (NaCh) (AID 2283322).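 Note: hit means loss of radioligand binding signal relative to DMSO so AC50 marks displacement.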 Summed up: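 Membranes: rat forebrain. Format: competitive radioligand displacement, filter separation, scintillation readout, 1 h exposure. Primary screen in duplicate at 25 uM; actives retested in concentration series.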

The target of assay [3] is human Neurokinin, NK2 Receptor, TACR2 (gene 6865) (UniProt P21452). Description: NVS_GPCR_hNK2: NovaScreen (NVS) G Protein-Coupled Receptor Assay for human Neurokinin, NK2 Receptor (AID 2283278).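 Note: actives reduce bound radioligand signal relative to DMSO baseline.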 The procedure, abridged: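 Filter-based scintillation counting measured radioligand bound to receptor extracted from CHO cells, 4 hours after compound addition. Chemicals screened first at 25 uM in duplicate, with actives retested in concentration series relative to DMSO.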
Sequence of human Neurokinin, NK2 Receptor, TACR2 (gene 6865) (P21452 whole entry, looked up): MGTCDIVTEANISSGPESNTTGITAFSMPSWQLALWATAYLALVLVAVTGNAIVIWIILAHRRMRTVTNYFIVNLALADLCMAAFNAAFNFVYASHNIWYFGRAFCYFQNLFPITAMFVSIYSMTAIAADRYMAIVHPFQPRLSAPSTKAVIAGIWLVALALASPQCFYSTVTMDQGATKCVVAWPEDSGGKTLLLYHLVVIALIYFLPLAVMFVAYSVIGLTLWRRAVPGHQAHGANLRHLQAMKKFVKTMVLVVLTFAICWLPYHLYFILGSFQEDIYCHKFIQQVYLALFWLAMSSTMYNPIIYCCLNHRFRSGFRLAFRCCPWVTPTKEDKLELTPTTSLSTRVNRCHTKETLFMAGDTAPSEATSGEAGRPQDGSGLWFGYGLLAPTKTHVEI

The target of assay [4] is human Thromboxane A2 Receptor (TXA2), TBXA2R (gene 6915) (UniProt P21731). Briefly: NVS_GPCR_hTXA2: NovaScreen (NVS) G Protein-Coupled Receptor Assay for human Thromboxane A2 Receptor (TXA2) (AID 2283282).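 Note: actives reduce bound radioligand signal relative to DMSO baseline.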 The procedure, abridged: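 Filter scintillation counting of bound radioligand, human platelet protein, 1 h exposure. Single-concentration duplicates (25 uM) first, concentration-response follow-up for actives. Binding loss scored against DMSO baseline.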
Sequence of human Thromboxane A2 Receptor (TXA2), TBXA2R (gene 6915) (P21731 whole entry, looked up): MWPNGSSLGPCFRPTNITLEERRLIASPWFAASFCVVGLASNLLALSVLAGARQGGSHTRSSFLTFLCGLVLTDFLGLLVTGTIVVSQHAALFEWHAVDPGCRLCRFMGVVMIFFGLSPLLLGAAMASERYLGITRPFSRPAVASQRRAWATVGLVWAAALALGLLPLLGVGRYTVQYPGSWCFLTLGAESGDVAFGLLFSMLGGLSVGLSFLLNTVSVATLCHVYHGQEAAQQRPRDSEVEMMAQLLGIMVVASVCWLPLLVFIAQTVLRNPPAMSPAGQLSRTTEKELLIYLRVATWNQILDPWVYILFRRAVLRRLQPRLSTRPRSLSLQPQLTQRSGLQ

In assay [5] the target is rat Adrenergic Receptor, Alpha 2 (Adra2), Non-selective Binding, Adra2a (gene 25083) (UniProt P22909). Description: NVS_GPCR_rAdra2_NonSelective: NovaScreen (NVS) G Protein-Coupled Receptor Assay for rat Adrenergic Receptor, Alpha 2 (Adra2), Non-selective Binding (AID 2283299). Summed up:
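Rat cortical membranes, radioligand competitive displacement read by filter-based scintillation counting 1.25 hours after dosing. Primary screen in duplicate at 25 uM; actives followed up in concentration series.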

For assay [6], the target named is Muscarinic acetylcholine receptor M2 (Homo sapiens) (UniProt P08172). Briefly: NVS_GPCR_hM2: NovaScreen (NVS) G Protein-Coupled Receptor Assay for human Muscarinic, M2 Receptor (AID 2283273). The procedure, abridged:
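Cell-free radioligand binding using membranes from CHO cells expressing the receptor; filter-based scintillation counting after 1 hour of compound exposure. Loss of specific binding relative to DMSO baseline; primary screen at 25 uM in duplicate, actives then run in concentration series.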

Assay [7] can be described thus: NVS_IC_rCaDHPRCh_L: NovaScreen (NVS) Ion Channel Assay for rat Calcium Channel, Type L, Dihydropyridine Site (CaDHPRCh_L) (AID 2283320). The procedure, abridged:
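Radioligand binding to dihydropyridine site on rat cortical membranes, filter-based scintillation counting, 1 h after dosing. Screened in duplicate at 25 uM; actives rerun in concentration-response up to 50 uM. Loss of signal versus DMSO baseline.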

Assay [8] deals with Muscarinic acetylcholine receptor M5 (Homo sapiens) (UniProt P08912). Description: NVS_GPCR_hM5: NovaScreen (NVS) G Protein-Coupled Receptor Assay for human Muscarinic, M5 Receptor (AID 2283275). Summed up:
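Radioligand displacement on CHO-derived membrane preparations, 1 h, filter-based scintillation counting. Single-concentration duplicate screen at 25 uM; hits (e.g. 30% inhibition) retested in singleton concentration-response up to 50 uM. Loss of binding fitted versus DMSO.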

For assay [9], the target named is human Opioid Receptor Delta 1 (Opiate D1), OPRD1 (gene 4985) (UniProt P41143). Briefly: NVS_GPCR_hOpiate_D1: NovaScreen (NVS) G Protein-Coupled Receptor Assay for human Opioid Receptor Delta 1 (Opiate D1) (AID 2283280). Summed up:
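Radioligand displacement on membranes from CHO cells expressing the receptor, read by filter scintillation counting 1 h after dosing. Duplicate single-point screen at 25 uM, then concentration series for actives; loss of signal versus DMSO.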

In assay [10] the target is human Purinergic Receptor P2Y, P2RY1 (gene 5028) (UniProt P47900). Description: NVS_GPCR_hPY2: NovaScreen (NVS) G Protein-Coupled Receptor Assay for human Purinergic Receptor P2Y (AID 2283281). The procedure, abridged: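 Cell-free radioligand binding using U937-derived protein, 1 h after dosing, filter-based scintillation counting. Screened in duplicate at 25 uM; actives rerun as concentration-response up to 50 uM; loss of signal versus DMSO.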
Sequence of human Purinergic Receptor P2Y, P2RY1 (gene 5028) (P47900 whole entry, looked up): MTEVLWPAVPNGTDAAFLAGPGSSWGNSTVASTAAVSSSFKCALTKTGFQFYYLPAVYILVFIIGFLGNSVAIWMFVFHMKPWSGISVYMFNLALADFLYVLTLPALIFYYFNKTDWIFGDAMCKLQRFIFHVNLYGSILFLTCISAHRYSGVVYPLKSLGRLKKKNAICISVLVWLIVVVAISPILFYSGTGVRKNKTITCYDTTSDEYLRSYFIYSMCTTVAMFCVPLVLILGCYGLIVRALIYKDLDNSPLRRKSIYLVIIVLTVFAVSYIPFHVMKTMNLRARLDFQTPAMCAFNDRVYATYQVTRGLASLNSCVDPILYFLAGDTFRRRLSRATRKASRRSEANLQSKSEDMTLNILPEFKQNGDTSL

Assay [11] concerns rat Adrenergic, Alpha 1B Receptor (Adra1B), gene 24173. Briefly: NVS_GPCR_rAdra1B: NovaScreen (NVS) G Protein-Coupled Receptor Assay for rat Adrenergic, Alpha 1B Receptor (Adra1B) (AID 2283297). Summed up:
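Rat liver membranes, radioligand displacement with filter-based scintillation detection, 1 h incubation. Primary screen in duplicate at 25 uM; actives retested in concentration series; activity relative to DMSO.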

Assay [12] deals with 5-hydroxytryptamine receptor 2C (pig). Briefly: NVS_GPCR_p5HT2C: NovaScreen (NVS) G Protein-Coupled Receptor Assay for pig Serotonin, 5-Hydroxytryptamine Receptor 2C (5HT2C) (AID 2283288). The procedure, abridged:
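Pig choroid plexus membranes; radioligand competitive binding, filter-based scintillation counting, read 1 h after dosing. Primary screen in duplicate at 25 uM; actives then run as concentration series; loss of signal versus DMSO baseline.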

Results filed as inconclusive are left out. Active and inactive are the calls of the source. Rule for the calls: active = hit-call score of the fitted dose curve at least 0.9, where 1 is the maximum; inconclusive = response in the unintended direction; inactive = score below 0.9.

Sequence of human Opioid Receptor Mu (Opiate Mu), OPRM1 (gene 4988) (P35372 whole entry, looked up): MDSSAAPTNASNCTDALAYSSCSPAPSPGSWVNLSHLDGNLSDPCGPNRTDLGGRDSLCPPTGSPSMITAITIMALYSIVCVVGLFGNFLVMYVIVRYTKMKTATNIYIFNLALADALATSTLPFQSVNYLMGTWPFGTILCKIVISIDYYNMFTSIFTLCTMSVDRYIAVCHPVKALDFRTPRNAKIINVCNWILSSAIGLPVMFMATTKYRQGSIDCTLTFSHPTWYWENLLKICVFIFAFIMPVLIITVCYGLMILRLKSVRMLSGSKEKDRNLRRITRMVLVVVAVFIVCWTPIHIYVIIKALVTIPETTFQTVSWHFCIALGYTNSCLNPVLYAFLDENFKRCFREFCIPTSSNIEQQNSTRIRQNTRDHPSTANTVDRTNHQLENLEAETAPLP
Sequence of rat Adrenergic Receptor, Alpha 2 (Adra2), Non-selective Binding, Adra2a (gene 25083) (P22909 whole entry, looked up): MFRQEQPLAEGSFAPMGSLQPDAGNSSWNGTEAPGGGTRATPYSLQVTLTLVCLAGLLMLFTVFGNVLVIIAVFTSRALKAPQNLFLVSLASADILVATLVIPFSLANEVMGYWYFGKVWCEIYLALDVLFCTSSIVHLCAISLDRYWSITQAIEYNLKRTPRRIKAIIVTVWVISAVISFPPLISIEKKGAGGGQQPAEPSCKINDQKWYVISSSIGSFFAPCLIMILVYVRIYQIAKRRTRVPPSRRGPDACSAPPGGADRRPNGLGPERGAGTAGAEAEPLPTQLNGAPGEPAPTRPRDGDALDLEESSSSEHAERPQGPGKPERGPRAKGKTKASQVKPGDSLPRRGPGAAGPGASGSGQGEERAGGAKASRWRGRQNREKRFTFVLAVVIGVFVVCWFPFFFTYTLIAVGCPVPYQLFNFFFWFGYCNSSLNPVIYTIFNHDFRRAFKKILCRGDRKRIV
Sequence of Muscarinic acetylcholine receptor M2 (Homo sapiens) (P08172 whole entry, looked up): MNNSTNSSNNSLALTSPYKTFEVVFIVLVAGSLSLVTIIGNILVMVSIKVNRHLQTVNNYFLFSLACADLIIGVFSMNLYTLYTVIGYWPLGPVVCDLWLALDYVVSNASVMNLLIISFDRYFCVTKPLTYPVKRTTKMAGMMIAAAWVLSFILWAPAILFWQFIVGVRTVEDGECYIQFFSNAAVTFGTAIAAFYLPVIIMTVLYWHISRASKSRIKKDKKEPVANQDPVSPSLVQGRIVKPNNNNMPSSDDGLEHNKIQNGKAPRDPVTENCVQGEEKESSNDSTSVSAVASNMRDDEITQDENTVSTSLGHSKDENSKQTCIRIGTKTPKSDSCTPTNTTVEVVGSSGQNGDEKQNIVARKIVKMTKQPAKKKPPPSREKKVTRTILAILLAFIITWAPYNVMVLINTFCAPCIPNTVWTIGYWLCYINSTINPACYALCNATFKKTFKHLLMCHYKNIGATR
Sequence of human Opioid Receptor Delta 1 (Opiate D1), OPRD1 (gene 4985) (P41143 whole entry, looked up): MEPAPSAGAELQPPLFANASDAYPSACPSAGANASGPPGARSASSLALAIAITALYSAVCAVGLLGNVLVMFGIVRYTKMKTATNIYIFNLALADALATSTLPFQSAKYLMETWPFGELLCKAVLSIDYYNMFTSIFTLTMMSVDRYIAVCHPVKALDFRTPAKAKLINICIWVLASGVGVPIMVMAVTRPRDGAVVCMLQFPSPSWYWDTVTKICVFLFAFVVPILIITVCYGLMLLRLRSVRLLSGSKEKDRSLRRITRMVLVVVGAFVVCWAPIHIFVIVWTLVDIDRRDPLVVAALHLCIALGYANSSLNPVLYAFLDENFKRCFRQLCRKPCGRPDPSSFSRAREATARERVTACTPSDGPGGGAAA
Sequence of Muscarinic acetylcholine receptor M5 (Homo sapiens) (P08912 whole entry, looked up): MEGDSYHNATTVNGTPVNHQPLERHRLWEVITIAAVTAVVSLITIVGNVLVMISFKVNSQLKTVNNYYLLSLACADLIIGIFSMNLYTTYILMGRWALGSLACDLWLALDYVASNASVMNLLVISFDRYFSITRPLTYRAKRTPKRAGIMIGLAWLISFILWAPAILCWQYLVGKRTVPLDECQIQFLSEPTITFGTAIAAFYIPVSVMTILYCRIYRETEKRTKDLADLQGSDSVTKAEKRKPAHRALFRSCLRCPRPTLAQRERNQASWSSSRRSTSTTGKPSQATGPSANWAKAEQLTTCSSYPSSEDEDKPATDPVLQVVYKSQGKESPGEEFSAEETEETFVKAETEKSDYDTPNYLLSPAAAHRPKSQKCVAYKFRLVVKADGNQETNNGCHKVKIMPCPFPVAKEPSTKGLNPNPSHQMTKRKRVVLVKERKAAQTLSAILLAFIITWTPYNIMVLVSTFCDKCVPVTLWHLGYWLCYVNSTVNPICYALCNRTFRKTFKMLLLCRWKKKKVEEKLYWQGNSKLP

In the case of `CCOP(=O)(OCC)SCCSCC`, the outcome in assay [1] and in [2] was inactive.

The AC50 is the concentration giving half of the maximal activity seen. Take `Cc1ccc(OP(=O)(Oc2ccc(C)cc2C)Oc2ccc(C)cc2C)c(C)c1`: the AC50 in [3] was 8.63 µM (active).

As to `O=C(O)COc1cc(Cl)c(Cl)cc1Cl`, in [4], the result was inactive.

On to `NC(=O)CCl`, for which, in [2], the AC50 was 42.5 µM (active).

For the compound `CCN(N=O)C(N)=O`, the compound was called inactive in assay [3].

On to `CCCCCCCCCCBr`, for which the compound was called inactive in [2].

`[Cl][Sn]([c]1ccccc1)([c]1ccccc1)[c]1ccccc1`: the AC50 in assay [3] was 2.13 µM (active); in [4], 1.29 µM (active); in assay [1], 0.664 µM (active); in assay [5] it was 9.5 µM (active).

In the case of `BrCCCCBr`, in assay [6], the outcome was inactive.

Take `O=c1oc2ccccc2c(O)c1C(CC(O)c1ccc(-c2ccc(Br)cc2)cc1)c1ccccc1` (stereo unspecified): the AC50 in [3] is 23.9 µM (active); in assay [4] it was 12.2 µM (active); in assay [1] it was 13.7 µM (active).

`Oc1ccc(Cc2ccc(O)cc2)cc1`: the outcome in assay [4] was inactive.

Consider `COc1ccccc1N`, for which the AC50 in [5] was 25 µM (active).

Take `Clc1cccc(Cl)c1`: the result in assay [7] was inactive.

In the case of `CCCCCCCCCCCCc1cccc(S(=O)(=O)O)c1`, the AC50 in [8] was 28.4 µM (active); in assay [9], 11.8 µM (active); in [4], 8.31 µM (active); in assay [1] it was 14.4 µM (active); in [11], 22.5 µM (active). Moreover, the compound was classed as inactive in assay [3] and in [10].

As for `O=C1C=CC(=O)c2ccccc21`, in assay [3], the AC50 is 1.1 µM (active).

Turning to `Nc1ccc(N)cc1`, the AC50 in assay [6] was 9.36 µM (active); in [3], 5.13 µM (active).

Turning to `CCOP(=O)(OCC)OC(=CCl)c1ccc(Cl)cc1Cl`, in assay [4], the AC50 was 0.35 µM (active).

In the case of `COC(=O)Nc1cccc(OC(=O)Nc2cccc(C)c2)c1`, in assay [12], the AC50 is 25 µM (active).

`CCOC(=O)CCN(SN(C)C(=O)Oc1cccc2c1OC(C)(C)C2)C(C)C`: in [3], the result was inactive.
